# Test results published in PMC7819943, “Rice protein-binding microarrays: a tool to detect cis-acting elements near promoter regions in rice”.
# Over roughly 68,000 sequences, “fluorescence intensity (a.u.)” has its median near 9,100; the highest 2% begin near 16,000. The sample holds the highest values, similar sequences and a random draw of the others, so the mix is not that of the screen.
# Molecular target: OsWRKY34 (Oryza sativa, UniProt Q0JBA9 1-250)
# Assay: protein-binding microarray (RPBM); PBS, 2% BSA, 51.3 ng/ul salmon testes DNA, 50 uM zinc acetate, 200 nM TF, 25 C, 1 h; high values mean tight binding
# Conditions: protein: recombinant; tags: N-terminal polyhistidine and DsRed monomer fusion (pET32a); label: CyDye5-dUTP incorporated in the synthesized complementary strand; 3' TTTTT single-stranded linker to array surface; dsDNA, one strand shown
# Outline: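 An Axon 4000B scanner gave the binding signal as per-feature fluorescence intensity in arbitrary units. This followed washing of a custom Agilent array that had been incubated for 1 h at 25 °C with 200 nM protein in PBS, 2% BSA, salmon testes DNA and 50 µM zinc acetate. The proteins were transcription factors fused at the N-terminus to polyhistidine and DsRed, expressed in E. coli BL21-CodonPlus and purified on Ni–NTA.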
# OsWRKY34, sequence (Q0JBA9 entry or part of it): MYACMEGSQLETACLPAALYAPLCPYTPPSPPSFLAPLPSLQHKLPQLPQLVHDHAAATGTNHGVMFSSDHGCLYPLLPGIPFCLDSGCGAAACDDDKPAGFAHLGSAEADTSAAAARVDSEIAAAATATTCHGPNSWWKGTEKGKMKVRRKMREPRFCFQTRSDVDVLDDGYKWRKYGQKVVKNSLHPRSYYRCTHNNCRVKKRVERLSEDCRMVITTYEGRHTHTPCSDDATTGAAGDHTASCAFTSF
row,Sequence,binding signal
1,CGCCTGCCTGCCGCCACCGCCACTCCACTTTGCTTCACCGCGGAGTCACCTAGTGCAG,9570 fluorescence intensity (a.u.)
2,GCGGAATGGGCGGCGGTGGAGGTGGCGGGTTTGGAGGCGGCGGAGTCACCTAGTGCAG,16700 fluorescence intensity (a.u.)
3,GGCTATCGGTGGGTGGGTGGGGTGTACTACTCCCCTATAACGGAGTCACCTAGTGCAG,22200 fluorescence intensity (a.u.)
4,TGGGGTTTTCAGCTTGCCAATGCTGCATTATCTTCTTTTTCGGAGTCACCTAGTGCAG,17200 fluorescence intensity (a.u.)
5,ACACTGCCACTCTCTCCCTAGGCCTATAAATACCACCAGTCGGAGTCACCTAGTGCAG,8340 fluorescence intensity (a.u.)
6,GTGGCTTGAAAGGTCTGTGTGTTCTTGTTTGGGATTGAGGCGGAGTCACCTAGTGCAG,8440 fluorescence intensity (a.u.)
7,TACTTGGTGCAGTGTTGAGCCTTGTTTTACAATAAATTTTCGGAGTCACCTAGTGCAG,8100 fluorescence intensity (a.u.)
8,CCACTCTCCGGCGCACCTATTTTCCATTTATATATATATGCGGAGTCACCTAGTGCAG,9670 fluorescence intensity (a.u.)
9,AACAGGCATGGTTTCCTTCGTCGTTTCTACTAGCAGTTGCCGGAGTCACCTAGTGCAG,11900 fluorescence intensity (a.u.)
10,TAAGCACAGTTGACTTTTTTTTTGGTGTGTTCCGGTGTATCGGAGTCACCTAGTGCAG,20900 fluorescence intensity (a.u.)
11,GGTGGTGGTGTGAGAGCAGTAGACAGGTTTTTCTTGGGGACGGAGTCACCTAGTGCAG,8280 fluorescence intensity (a.u.)
12,TCCTTAGCTTCCTTCTGTCGACTTGTCTATTCTTTTTTTCCGGAGTCACCTAGTGCAG,17700 fluorescence intensity (a.u.)
13,AGGGAGGAGTACATCTAGTAGTATAGGGGAGAGGGTGGGCCGGAGTCACCTAGTGCAG,11500 fluorescence intensity (a.u.)
14,CACACACACCCTGTCGAGCGAATATGCATGTCTTCTCAAGCGGAGTCACCTAGTGCAG,8960 fluorescence intensity (a.u.)
15,ATTGAGATAGAGGGAGTGGTTGGGATGGTGAAGTTGCTATCGGAGTCACCTAGTGCAG,9450 fluorescence intensity (a.u.)
16,ATTCTCAAAATCGAATTTGTTTTTATATTTCCCTTACTGTCGGAGTCACCTAGTGCAG,14700 fluorescence intensity (a.u.)
17,GCTCTGAATTTTATTTTTTCCGCTTCTTGATTTCTTCGTTCGGAGTCACCTAGTGCAG,9450 fluorescence intensity (a.u.)
18,TATTTAACACCGTTGACTTTTTAGCACATGTTTGACCGTTCGGAGTCACCTAGTGCAG,38200 fluorescence intensity (a.u.)
19,TATTGGAACTATTACGACCACATGCTCTCTTCCTACTCTCCGGAGTCACCTAGTGCAG,9770 fluorescence intensity (a.u.)
20,TTTGACACCGTTGATTTTTTAATATGTGTTTGACCATTCGCGGAGTCACCTAGTGCAG,9260 fluorescence intensity (a.u.)
21,TGATTTTTTGACAAACATTTGACCTTTCGTCTTATTTAAACGGAGTCACCTAGTGCAG,8620 fluorescence intensity (a.u.)
22,CTATGTTCATCCTCGTGTCATATTGTGTTCATCTTCATACCGGAGTCACCTAGTGCAG,11600 fluorescence intensity (a.u.)
23,TTCGGAGGCGGAGGCGGTGGTGGGCTTGGTGGAGGTGGCGCGGAGTCACCTAGTGCAG,9860 fluorescence intensity (a.u.)

row,Sequence,binding signal
1,GCATAACTAATGGTCTGTTTACTTTGATGGCATTTTCAATCGGAGTCACCTAGTGCAG,9570 fluorescence intensity (a.u.)
2,TCGTTGACTTTCTTGCCGTCTCGCCGCCGCCGCCGCCATGCGGAGTCACCTAGTGCAG,23600 fluorescence intensity (a.u.)
3,CCCTTGACAGCACAGAGGCAACAGCAAAACACACTCTCATCGGAGTCACCTAGTGCAG,8580 fluorescence intensity (a.u.)
4,ATTCATTACACCATGTTTCTTTCTTTCTTTCGAGGACCCTCGGAGTCACCTAGTGCAG,8370 fluorescence intensity (a.u.)
5,CCGAAGCGTCATCGCCGGTGGCCGTATCTTCTGCGTTGACCGGAGTCACCTAGTGCAG,15300 fluorescence intensity (a.u.)
6,TGCTTGTGGTTTGTATGGAGTTTGGGTGAAGTGTCACGTACGGAGTCACCTAGTGCAG,9660 fluorescence intensity (a.u.)
7,ATTCTCAAGTTTGAATTGGGTGTATTGGGTTGGGCTAAATCGGAGTCACCTAGTGCAG,16700 fluorescence intensity (a.u.)
8,TAATATTTCTTGCGGTGGGTTGGATTGATATCGATTGTTTCGGAGTCACCTAGTGCAG,17600 fluorescence intensity (a.u.)
9,GTTTATAAACTTAGTCAAACTTGAAACAGTTTGACTTTGACGGAGTCACCTAGTGCAG,12400 fluorescence intensity (a.u.)
10,TTTCACTTGCTTGTTTTTCATGTCCACACTTCCCAACTCACGGAGTCACCTAGTGCAG,16600 fluorescence intensity (a.u.)
11,CTCTCTCTGTTTCGGCCTCTCATACTCACTCCTCGGCTTCCGGAGTCACCTAGTGCAG,11100 fluorescence intensity (a.u.)
12,GTCTCGCTTTCTCTCTCTAGGGTTTTTCCCCACTTTCGTTCGGAGTCACCTAGTGCAG,13700 fluorescence intensity (a.u.)
13,TTGGGTTGGGTTGGTGAGGTGGGGAGATGGTTTGGTGAGGCGGAGTCACCTAGTGCAG,17300 fluorescence intensity (a.u.)
14,TTCGTTGTACTTACCATCGTTGTTTAGTTTGATTTTTTTTCGGAGTCACCTAGTGCAG,8950 fluorescence intensity (a.u.)
15,AATTTTGATAGATGTGGGATGTGTTGTAATTTGTAAATTTCGGAGTCACCTAGTGCAG,8270 fluorescence intensity (a.u.)
16,CGGCAGTGTTCTTTTTTTTTTACACGCGTTTTTTTTTACACGGAGTCACCTAGTGCAG,10800 fluorescence intensity (a.u.)
17,CGCCGAGGGGAGGGGAGGGGAGGTTGCCATTGTTGTCCATCGGAGTCACCTAGTGCAG,22000 fluorescence intensity (a.u.)
18,TTGCTCTTGTTAATGTTTGGCTTTCTTCTTCTTCTGCTGCCGGAGTCACCTAGTGCAG,8600 fluorescence intensity (a.u.)
19,GTCCCGGGCACCGACCACGATCCGTTCCCGCCACACAAACCGGAGTCACCTAGTGCAG,8080 fluorescence intensity (a.u.)
20,GTGGTCCAATCACCCTTTGACCCTTCGCCTCCGTGGCGCCCGGAGTCACCTAGTGCAG,8500 fluorescence intensity (a.u.)
21,TATGACGCCGTTGACTTATTGACTAACGTTTGACCATTCGCGGAGTCACCTAGTGCAG,21500 fluorescence intensity (a.u.)
22,GGCAACCACCTCAATTATTATTCCATTCCCTACCACCACTCGGAGTCACCTAGTGCAG,9980 fluorescence intensity (a.u.)
